# High-throughput results from PubChem.
# G9a inh = blocks human histone lysine methyltransferase G9a. Q96KQ7. G9a H3K9 monomethylation, AlphaScreen, 2 h. Potency, µM (highest dose often 102 µM), for inactives: top-dose activity, negative = inhibition, usual class: inhibitors. 350,000 compounds, 8.8% hits. AID 504332; further: potency means the concentration at half of the fitted maximal effect; on the % scale 0 is the no-effect control and ±100 the full control effect; nearly all actives have a fitted effect of over 75% in size
# Target sequence (Q96KQ7 913-1193 limits assumed): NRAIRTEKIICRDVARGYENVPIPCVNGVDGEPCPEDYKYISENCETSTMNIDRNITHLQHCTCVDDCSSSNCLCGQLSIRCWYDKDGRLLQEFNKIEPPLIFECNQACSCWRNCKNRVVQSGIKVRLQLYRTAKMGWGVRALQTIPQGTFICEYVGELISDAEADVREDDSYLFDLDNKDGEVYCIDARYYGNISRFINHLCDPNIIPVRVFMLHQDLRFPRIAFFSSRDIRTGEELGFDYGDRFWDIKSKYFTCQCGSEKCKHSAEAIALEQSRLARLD
#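 Methyltransferase reactions run at room temperature for 2 h (20 nM enzyme, 500 nM biotin-H3K9 peptide, 20 uM SAM) after a 15 min compound preincubation; product detected by AlphaScreen beads and anti-H3K9me1 antibody.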
# BAZ2B block = BAZ2B (human) inhibition | Q9UIF8 | AlphaScreen BAZ2B-H3K14Ac peptide displacement | Potency, µM (series often up to 114 µM), inactives show top-dose activity change, negative = inhibition, actives largely listed as inhibitors | 360,000 compounds, 4.4% hits | AID 504333; further: potency means the concentration at half of the fitted maximal effect; on the % scale 0 is the no-effect control and ±100 the full control effect; nearly all actives have a fitted effect of over 60% in size
#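 Multi-concentration screen (max 110 uM) measuring displacement of acetylated histone H3 peptide from BAZ2B by AlphaScreen, using 50 nM protein, 50 nM peptide and 10 ug/mL streptavidin donor plus Ni-chelate acceptor beads.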
# PI5P4Ka inh = blocks human PI5P4K alpha kinase activity; P48426; PI5P4Kalpha enzyme, ADP-Glo luminescence, 60 min; stronger effect = lower value; max response, %; 330,000 compounds, 1.2% hits; AID 652105; active means max response of -50% or lower; inconclusive means between -30% and -50%; inactive means -30% or higher; further: value at the top dose of about 77 µM; on the % scale 0 is the no-effect control and ±100 the full control effect
# Target sequence (P48426 whole entry, looked up): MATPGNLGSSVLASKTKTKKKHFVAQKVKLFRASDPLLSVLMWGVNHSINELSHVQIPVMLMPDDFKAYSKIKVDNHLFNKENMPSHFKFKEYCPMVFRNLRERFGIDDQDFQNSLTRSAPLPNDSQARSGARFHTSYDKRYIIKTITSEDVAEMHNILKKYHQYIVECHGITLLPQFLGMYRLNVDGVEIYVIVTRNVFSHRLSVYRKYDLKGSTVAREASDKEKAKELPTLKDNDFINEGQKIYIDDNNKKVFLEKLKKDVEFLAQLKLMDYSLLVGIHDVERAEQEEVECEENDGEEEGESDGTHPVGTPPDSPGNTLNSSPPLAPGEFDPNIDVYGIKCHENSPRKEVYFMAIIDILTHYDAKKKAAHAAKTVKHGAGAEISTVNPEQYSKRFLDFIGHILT
#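 Controls without substrate or without enzyme flank wells where PI5P4Kalpha converts substrate using 5 microM ATP (final). Incubation lasts 60 minutes at room temperature; ADP formed is read by ADP-Glo luminescence.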
# PLK1 PBD block = inhibitors of human PLK1 polo-box domain binding; Plk1 PBD binding of FITC phosphopeptide, fluorescence polarization; Potency, µM, for the others: max response, negative = inhibition, usual class: inhibitors; 360,000 compounds, 2.8% hits; further: potency means the concentration at half of the fitted maximal effect; series mostly up to about 57 µM; on the % scale 0 is the no-effect control and ±100 the full control effect; nearly all actives have a fitted effect of over 65% in size
# JMJD2A Tudor inh = JMJD2A Tudor domain (human) inhibition | O75164 | AlphaScreen JMJD2A-Tudor / H3K4me3 peptide binding | Potency, µM (highest dose often 114 µM), inactives show at the highest dose activity change, negative = inhibition, usual class: inhibitors | 390,000 compounds, 4.4% hits | AID 504339; further: potency means the concentration at half of the fitted maximal effect; on the % scale 0 is the no-effect control and ±100 the full control effect; nearly all actives have a fitted effect of over 50% in size
# HP1b binding inh = HP1-beta chromodomain-methylated histone interaction inhibition; P83916; AlphaScreen HP1-beta / biotin-H3K9me3 peptide binding; Potency, µM (series often up to 114 µM), for the others: at the highest dose activity change, negative = inhibition, hits mostly inhibitors; 390,000 compounds, 0.56% hits; AID 540317; further: potency means the concentration at half of the fitted maximal effect; nearly all actives have a fitted effect of over 70% in size
#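 Compound inhibition of the preformed complex between 50 nM HP1-beta and 50 nM biotinylated H3K9me3 peptide was read by AlphaScreen. Buffer was PBS pH 7.4 with 0.01% Tween-20. Incubations ran 30 min at room temperature, with 10 ug/mL donor/acceptor beads.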
# Numbers without * were called inactive; ? = inconclusive; / = no result given; [ ] = another dose, or the depositor's remark. An excerpt weighted towards active compounds, which were near 12% of everything screened. Unless noted, the call rests on the fitted dose curve; in most records, active means well fitted curve in the direction sought with a large enough effect; inconclusive means small, poorly fitted or top-dose-only effect, or another doubt; inactive means no such curve, though single readings can be large; an effect the other way counts as inactive or inconclusive.
SMILES,G9a inh,BAZ2B block,PI5P4Ka inh,PLK1 PBD block,JMJD2A Tudor inh,HP1b binding inh
O=C(CCCN1C(=O)/C(=C/c2cccs2)SC1=S)Nc1ccccc1O,14%,-12%,2,4%,-11%,35%
COc1ccc(NC(=O)/C(=C\c2cccs2)NC(=O)c2ccco2)cc1,/,-12%,-22,21µM*,-17%,2%
CSCSC1=C(C#N)C(c2ccccc2Cl)C(C(C)=O)=C(C)N1 (stereo unspecified),4µM*,30%,/,-20%,-29%,59%
O=C(CSc1nnc(-c2ccccc2)c(-c2ccccc2)n1)NCc1ccco1,20%[59 µM],?,-20,21µM*,-37%[57.1 µM],?
O=C(Nc1cccc(S(=O)(=O)N2CCCCC2)c1)c1ccc2ncsc2c1,?,56µM*,-5,-2%,28µM*,7%
CCOc1ccc2nc(NC(=O)C(NS(=O)(=O)c3cccs3)C(C)C)sc2c1 (stereo unspecified),18%[12.7 µM],12%,/,-9%,-12%,19%
Clc1cccc(C2Nc3cccc4cccc(c34)N2)c1,/,?,-15,?,?,?
O=C(O)c1cc2cc(S(=O)(=O)O)ccc2cc1O,/,/,?,-3%,2%,40%
COC(=O)c1ccccc1C(=O)N(Cc1cccnc1)CC1CCCN(C2CCCCC2)C1 (stereo unspecified),10%,-5%[57.1 µM],1,-6%,-8%,48%
CC(=O)Nc1ccc(NS(=O)(=O)c2ccc(CN3C(=O)c4cccnc4C3=O)cc2)cc1,12%,79µM*,-1,-4%,-10%,35%
Cc1noc(C)c1-c1ccc2ncnc(NC3CCCc4ccccc43)c2c1 (stereo unspecified),/,/,/,/,-34%,/
COc1ccc(NC(=O)CSc2ccc(-c3ccco3)nn2)cc1,/,-37%,?,-25%,-29%,4%
NS(=O)(=O)c1ccc(NC(=O)COC(=O)CSc2n[nH]c(-c3ccccc3)n2)cc1,32µM*,-8%,/,-18%,-6%,35%
O=C(/C=C/c1ccc2c(c1)S(=O)(=O)N(Cc1ccccc1)[C@H]2CC(=O)N1CCOCC1)N1CCOCC1,/,/,0,?,-11%,48%
Cc1ccc(-c2cn3cccnc3n2)cc1NC(=O)Nc1ccc(F)cc1,34%[59 µM],3%,/,/,-16%,66%
CN(CCOc1ccc(Cl)cc1)C(=O)c1cc([N+](=O)[O-])ccc1N1CCOCC1,?,-5%,-4,-4%,-20%,-6%
CCCc1c(O)nc(SCC(=O)O)[nH]c1=O,/,-32%,?,19µM*,?,35%
CC(C)CCn1c(O)c(N=NC(=O)Cn2ccc(C(F)(F)F)n2)c2ccccc21,-9%[59 µM],3%,-16,24µM*,50µM*,4%
COc1ccc2oc(C(=O)Nc3ccccc3N3CCOCC3)c(C)c2c1,45µM*,8%,-8,-12%,-13%,10%
COc1ccc(C(=O)COC(=O)c2ccc(Cl)nc2)c(OC)c1,-31%,79µM*,?,-5%,-14%,-7%
COCc1nnc(NC(=O)CCS(=O)(=O)c2ccccc2)s1,45µM*,?,-7,?,-9%,?
COC(=O)c1ccc(OC(=O)CS(=O)c2ccccc2[N+](=O)[O-])cc1 (stereo unspecified),/,-10%,-2,?,-3%,32%
CCOC(=O)c1ccc(N=NN(C)C)cc1,0%[12.7 µM],-32%,3,-5%,-11%,37%
CCCc1cc(C(=O)Nc2sc(C)c(C)c2C(=O)OCC)no1,10µM*,-1%,-23,21µM*,-14%,7%
O=C1C2C3C=CC(C4CC34)C2C(=O)N1/N=C/c1c[nH]c2ccccc12 (stereo unspecified),50µM*,21%,2,-4%,-10%,38%
SMILES,G9a inh,BAZ2B block,PI5P4Ka inh,PLK1 PBD block,JMJD2A Tudor inh,HP1b binding inh
O=C(NC1(O)C(=O)c2ccccc2C1=O)c1c(Cl)cccc1Cl,56µM*,-18%,-10,-27%,-5%,12%
Cc1nc(C)c(-c2csc(Nc3ccccn3)n2)s1,?,?,-4,-6%,-33%,9%
O=C(O)c1c2c(nc3ccccc13)/C(=C/c1ccc(O)cc1)CCC2,-7%,-1%,1,-18%,-14%,27%
Cc1ccc(OCC(=O)OCC(=O)NC2CC2)cc1C,-1%[2.33 µM],6%,8,4%,3%,31%
Cc1ccc2cc(CN(C(=O)c3ccco3)c3ccccc3)c(=O)[nH]c2c1,?,3%,-23,-18%,-11%,17%
Cc1cc(C(=O)C(=O)O)c(C)n1-c1ccc(Cl)cc1,5%[59 µM],?,0,-9%,-34%,-24%
C/C(=C/CCC(C)C1CCC2(C)C3CCC4C(C)(C)C(=O)CCC4(C)C3=CCC12C)C(=O)O (stereo unspecified),5%[59 µM],50µM*,/,/,/,/
COC(=O)c1ccc(C2C(C(=O)c3ccc(C)o3)=C(O)C(=O)N2c2cc(C)on2)cc1 (stereo unspecified),50µM*,-35%,4,1%,-12%,26%
Cc1cc(Cl)ccc1NNC(N)=S,20µM*,-31%,-3,-21%,-23%,-7%
COc1ccccc1CNc1ncnc2cc(OC)c(OC)cc12,32µM*,-16%,2,-9%,-29%,49%
Cc1nc(SCC(=O)Nc2ccc(N3CCOCC3)cc2)nc(C)c1C,40µM*,-33%,0,-14%,-13%,27%
CCN(CC)c1ccc(NC(=O)Cn2nc(C)n3cccc3c2=O)c(C)c1,-31%[59 µM],-2%,/,/,-3%,37%
O=C(NNS(=O)(=O)c1ccccc1)c1cccc([N+](=O)[O-])c1,?,-8%,8,3%,13µM*,21%
CCc1nnc(NC(=O)CCS(=O)(=O)c2ccccc2)s1,-5%,8%,2,-8%,-4%,51%
O=C(Cc1ccccc1F)Nc1cc(S(=O)(=O)N2CCOCC2)ccc1N1CCOCC1,3%[12.7 µM],0%,-5,0%,-6%,39%
COc1cc(C(=O)Nc2ccccc2SCc2cc(=O)n3nc(C)sc3n2)cc(OC)c1OC,-25%,-17%,-3,27µM*,?,-2%
CCc1c(C)sc(NC(=O)c2cccs2)c1C#N,13µM*,3%,-24,?,-9%,-7%
CCOC(=O)c1ccc(NC(=O)CC2C(=O)N(c3ccc(F)cc3)C(=O)N2Cc2cccnc2)cc1 (stereo unspecified),-33%[59 µM],-9%,/,/,-12%,26%
Cc1cc(NC(=O)Nc2nnc(N(C)C3CCCCC3)s2)ccc1Br,5%[59 µM],50µM*,/,/,-14%,12%
O=c1c2ccccc2nc(-c2ccc(Cl)cc2Cl)n1O,9%,?,12,?,-4%[11.4 µM],-2%
CCCCNC(=O)c1nn(-c2ccc(C)cc2)c(=O)c2c1c1ccccc1n2C,-1%[59 µM],/,/,/,-11%,22%
